# Assay results taken from PubChem BioAssay.
# Values joined by “and” are separate entries in the source; they are usually repeats but may differ in a detail not shown here. Equal entries are not always repeated. A structure can be active in one record and inactive in another. Active and inactive are the calls of the source.
# Key:
# [1] = tested on: PRMT1 (protein arginine N-methyltransferase 1); assay: PRMT1 binders on small-molecule microarrays, primary screen, biochemical, small-molecule microarray, 635 nm fluorescence (AID 1088); details: small-molecule microarray binding, higher = more signal;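 further: binding of Prmt1 protein to compounds spotted on small-molecule microarray slides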
# [2] = yeast growth modulation, basal conditions, primary screen, YJM789 clinical isolate, OD600, 24 h (AID 1089);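 further: growth of clinical yeast isolate S. cerevisiae YJM 789 seeded 1000 cells per well; test concentration not given here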; details: S. cerevisiae YJM789 growth, higher = more signal, called active from +8 up or from −8 down
# [3] = fission yeast growth modulation, primary screen, strain 972, OD600, 24 h, no modulator (AID 1090);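 further: basal condition with compound alone and no growth modifier present; test concentration not given here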; details: S. pombe 972 growth, higher = more signal, called active from +8 up or from −8 down
# [4] = S. cerevisiae growth modulation with rapamycin, primary screen, strain BY4716, OD600, 96 h (AID 1091); details: higher = more signal, called active from +8 up or from −8 down; further: test concentration not given here
# [5] = biological target: Torsin-1A-interacting protein 2 (Homo sapiens) (UniProt Q8NFQ8); assay: LULL1 binders on small-molecule microarray, primary screen, cell lysate, human LULL1 lysate, 635/667 nm fluorescence (AID 1092); details: hLULL1 lysate binding, 635 nm fluorescence, higher = more signal;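 further: probe is lysate of COS7 cells overexpressing human LULL1; score merges per-feature 667 nm fluorescence with signal-to-noise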
# Sequence of Torsin-1A-interacting protein 2 (Homo sapiens) (Q8NFQ8 whole entry, looked up): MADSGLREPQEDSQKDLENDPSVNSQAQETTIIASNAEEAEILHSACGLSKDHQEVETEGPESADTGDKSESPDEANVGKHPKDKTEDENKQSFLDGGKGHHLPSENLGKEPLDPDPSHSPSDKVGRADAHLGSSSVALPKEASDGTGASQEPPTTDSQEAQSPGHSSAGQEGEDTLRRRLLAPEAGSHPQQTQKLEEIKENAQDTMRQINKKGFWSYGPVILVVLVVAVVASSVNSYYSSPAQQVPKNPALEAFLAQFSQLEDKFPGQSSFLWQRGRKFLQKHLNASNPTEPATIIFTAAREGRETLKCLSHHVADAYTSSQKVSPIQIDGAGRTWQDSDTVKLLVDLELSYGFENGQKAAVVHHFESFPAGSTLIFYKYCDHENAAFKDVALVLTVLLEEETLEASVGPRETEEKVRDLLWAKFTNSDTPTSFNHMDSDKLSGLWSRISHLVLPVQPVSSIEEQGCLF
# [6] = E. coli growth modulation, two-sided OD650, primary screen, E. coli filamentation project, strain DRC41, 24 h (AID 1093); details: OD650, 24 h, higher = more signal, called active from +8 up or from −8 down;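 further: MC1000 strain lacking acrAB efflux and sulA so SOS filamentation is blocked; test concentration not given here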
# [7] = small-molecule microarray binders of probe aLefty2, primary screen, biochemical, biotinylated probe, 635/667 nm fluorescence (AID 1094); details: higher = more signal;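 further: score merges spot fluorescence near 667 nm with spot signal-to-noise ratio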
# [8] = tested on: Noggin (protein binding on small-molecule microarray); assay: Noggin binders on small-molecule microarray, primary screen, biochemical, 635/667 nm fluorescence (AID 1095); details: 635 nm fluorescence, higher = more signal;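 further: score merges 667 nm feature fluorescence with signal to noise over triplicate slides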
# [9] = biological target: Neurogenic locus notch homolog protein 3 (Homo sapiens) (UniProt Q9UM47); assay: NOTCH3 binders on small-molecule microarray, primary screen, biochemical, 635/667 nm fluorescence (AID 1096); details: NOTCH3 binding, 635 nm fluorescence, higher = more signal
# Sequence of Neurogenic locus notch homolog protein 3 (Homo sapiens) (Q9UM47 whole entry, looked up): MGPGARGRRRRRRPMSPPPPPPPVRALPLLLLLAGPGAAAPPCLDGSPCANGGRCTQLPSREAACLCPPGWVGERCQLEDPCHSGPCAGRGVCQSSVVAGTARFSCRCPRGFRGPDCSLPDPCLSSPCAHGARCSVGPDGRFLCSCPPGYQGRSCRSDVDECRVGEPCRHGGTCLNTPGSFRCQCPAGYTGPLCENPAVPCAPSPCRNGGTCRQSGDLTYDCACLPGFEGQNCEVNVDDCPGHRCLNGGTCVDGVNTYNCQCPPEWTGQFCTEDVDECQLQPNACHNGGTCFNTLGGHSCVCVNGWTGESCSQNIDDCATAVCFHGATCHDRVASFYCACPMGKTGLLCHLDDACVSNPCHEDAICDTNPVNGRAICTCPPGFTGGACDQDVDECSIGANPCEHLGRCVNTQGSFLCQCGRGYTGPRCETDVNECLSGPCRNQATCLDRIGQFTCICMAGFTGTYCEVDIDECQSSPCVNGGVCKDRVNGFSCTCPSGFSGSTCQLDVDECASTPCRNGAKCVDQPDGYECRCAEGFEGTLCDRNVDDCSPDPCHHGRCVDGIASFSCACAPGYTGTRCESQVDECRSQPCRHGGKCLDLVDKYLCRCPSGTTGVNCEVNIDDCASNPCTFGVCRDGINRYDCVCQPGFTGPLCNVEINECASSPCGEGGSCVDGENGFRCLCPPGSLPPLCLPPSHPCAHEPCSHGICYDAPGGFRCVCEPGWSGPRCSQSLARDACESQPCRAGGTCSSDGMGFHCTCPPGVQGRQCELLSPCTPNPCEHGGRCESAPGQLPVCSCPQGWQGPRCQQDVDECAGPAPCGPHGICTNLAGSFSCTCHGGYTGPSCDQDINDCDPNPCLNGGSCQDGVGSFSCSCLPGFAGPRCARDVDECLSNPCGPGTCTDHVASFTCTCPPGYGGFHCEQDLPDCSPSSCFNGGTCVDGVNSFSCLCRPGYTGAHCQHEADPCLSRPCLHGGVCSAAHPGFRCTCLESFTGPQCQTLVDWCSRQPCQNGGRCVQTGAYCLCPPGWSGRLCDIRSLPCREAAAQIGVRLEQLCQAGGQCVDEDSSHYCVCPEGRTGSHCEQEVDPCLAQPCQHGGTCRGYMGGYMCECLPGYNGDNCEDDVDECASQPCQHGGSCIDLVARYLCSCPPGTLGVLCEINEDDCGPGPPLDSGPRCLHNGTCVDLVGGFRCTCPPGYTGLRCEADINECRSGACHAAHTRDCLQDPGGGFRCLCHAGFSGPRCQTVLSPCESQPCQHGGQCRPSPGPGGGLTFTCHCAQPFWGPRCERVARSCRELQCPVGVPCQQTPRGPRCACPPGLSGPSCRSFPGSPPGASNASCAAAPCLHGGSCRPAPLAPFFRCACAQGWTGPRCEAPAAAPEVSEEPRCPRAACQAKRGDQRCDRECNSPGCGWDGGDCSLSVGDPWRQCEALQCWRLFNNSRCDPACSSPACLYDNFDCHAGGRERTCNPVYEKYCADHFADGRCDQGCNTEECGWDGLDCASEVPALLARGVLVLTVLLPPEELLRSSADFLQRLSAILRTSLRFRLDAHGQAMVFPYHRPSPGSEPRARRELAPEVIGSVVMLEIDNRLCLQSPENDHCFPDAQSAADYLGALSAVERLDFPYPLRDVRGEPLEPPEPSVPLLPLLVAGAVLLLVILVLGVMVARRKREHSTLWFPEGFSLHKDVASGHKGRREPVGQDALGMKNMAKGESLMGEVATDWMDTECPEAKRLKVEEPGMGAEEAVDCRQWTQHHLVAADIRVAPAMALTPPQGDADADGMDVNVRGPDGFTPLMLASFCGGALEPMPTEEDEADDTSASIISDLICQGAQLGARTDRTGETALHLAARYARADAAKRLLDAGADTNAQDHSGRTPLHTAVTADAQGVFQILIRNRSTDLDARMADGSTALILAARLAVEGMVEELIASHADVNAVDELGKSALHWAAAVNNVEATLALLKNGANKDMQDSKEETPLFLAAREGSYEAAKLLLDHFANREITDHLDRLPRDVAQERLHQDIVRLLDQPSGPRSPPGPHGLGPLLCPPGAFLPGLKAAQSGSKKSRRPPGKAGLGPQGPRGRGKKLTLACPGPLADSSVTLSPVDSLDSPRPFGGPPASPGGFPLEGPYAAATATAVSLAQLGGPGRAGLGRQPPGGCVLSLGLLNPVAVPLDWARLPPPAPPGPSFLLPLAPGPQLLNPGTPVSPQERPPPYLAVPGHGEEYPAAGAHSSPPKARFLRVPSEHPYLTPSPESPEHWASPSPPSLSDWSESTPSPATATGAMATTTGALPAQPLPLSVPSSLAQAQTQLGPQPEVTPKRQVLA
# [10] = small-molecule microarray binders of probe aEGFR, primary screen, biochemical, biotinylated probe, 635/667 nm fluorescence (AID 1097); details: higher = more signal;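 further: probe is a biotinylated anti-EGFR antibody binding compounds printed on slides; score combines fluorescence near 667 nm and signal to noise of each spot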
# [11] = tested on: Plasmodium falciparum Sir2 (PF13_0152, Sir2A); assay: pfSir2 binders on small-molecule microarrays, primary screen, biochemical, small-molecule microarray, 635 nm fluorescence (AID 1098); details: small-molecule microarray binding, fluorescence 635 nm; higher = more signal;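 further: score merges spot fluorescence intensity with its signal-to-noise ratio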
# [12] = small-molecule microarray binders of probe aDKK1, primary screen, biochemical, biotinylated probe, 635/667 nm fluorescence (AID 1099); details: higher = more signal;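 further: score merges 667nm spot fluorescence with signal to noise across triplicate slides; reference of the scale not given here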
# [13] = small-molecule microarray binders of probe aCHRDL2, primary screen, biochemical, biotinylated probe, 635/667 nm fluorescence (AID 1100); details: higher = more signal
# [14] = splicing luciferase reporter signal modulators, primary screen, spliceosome inhibition project, cell-based, HEK293, splice +/- reporter (AID 1101); details: luminescence, 24 h, higher = more signal, called active from +8 up or from −8 down;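 further: HEK293 cells carrying a splicing-competent luciferase reporter gene; test concentration not given here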
# [15] = biological target: Fibroblast growth factor 10 (Homo sapiens) (UniProt O15520); assay: FGF10 binders on small-molecule microarrays, primary screen, biochemical, small-molecule microarray, 635 nm fluorescence (AID 1102); details: FGF10 binding, fluorescence 635 nm, higher = more signal
# Sequence of Fibroblast growth factor 10 (Homo sapiens) (O15520 whole entry, looked up): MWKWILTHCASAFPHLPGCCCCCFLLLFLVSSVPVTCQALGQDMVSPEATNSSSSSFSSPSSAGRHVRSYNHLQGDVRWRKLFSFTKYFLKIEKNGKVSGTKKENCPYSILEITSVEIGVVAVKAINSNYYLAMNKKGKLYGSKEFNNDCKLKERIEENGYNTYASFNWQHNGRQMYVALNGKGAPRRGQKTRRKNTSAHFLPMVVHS
# [16] = tested on: glycogen synthase kinase-3 (GSK3A per assay name; protocol says GSK3B); assay: GSK3 binders on small-molecule microarrays, primary screen, biochemical, small-molecule microarray, 635 nm fluorescence, GSK3A (AID 1103); details: small-molecule microarray binding, fluorescence 635 nm; higher = more signal; further: the record names both GSK3A and GSK3B
# [17] = biological target: Epidermal growth factor receptor (Homo sapiens) (UniProt P00533); assay: EGFR binders on small-molecule microarrays, primary screen, biochemical, small-molecule microarray, 635 nm fluorescence (AID 1104); details: EGFR binding, higher = more signal;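 further: score merges 667 nm emission intensity with spot signal to noise over triplicate slides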
# Sequence of Epidermal growth factor receptor (Homo sapiens) (P00533 whole entry, looked up): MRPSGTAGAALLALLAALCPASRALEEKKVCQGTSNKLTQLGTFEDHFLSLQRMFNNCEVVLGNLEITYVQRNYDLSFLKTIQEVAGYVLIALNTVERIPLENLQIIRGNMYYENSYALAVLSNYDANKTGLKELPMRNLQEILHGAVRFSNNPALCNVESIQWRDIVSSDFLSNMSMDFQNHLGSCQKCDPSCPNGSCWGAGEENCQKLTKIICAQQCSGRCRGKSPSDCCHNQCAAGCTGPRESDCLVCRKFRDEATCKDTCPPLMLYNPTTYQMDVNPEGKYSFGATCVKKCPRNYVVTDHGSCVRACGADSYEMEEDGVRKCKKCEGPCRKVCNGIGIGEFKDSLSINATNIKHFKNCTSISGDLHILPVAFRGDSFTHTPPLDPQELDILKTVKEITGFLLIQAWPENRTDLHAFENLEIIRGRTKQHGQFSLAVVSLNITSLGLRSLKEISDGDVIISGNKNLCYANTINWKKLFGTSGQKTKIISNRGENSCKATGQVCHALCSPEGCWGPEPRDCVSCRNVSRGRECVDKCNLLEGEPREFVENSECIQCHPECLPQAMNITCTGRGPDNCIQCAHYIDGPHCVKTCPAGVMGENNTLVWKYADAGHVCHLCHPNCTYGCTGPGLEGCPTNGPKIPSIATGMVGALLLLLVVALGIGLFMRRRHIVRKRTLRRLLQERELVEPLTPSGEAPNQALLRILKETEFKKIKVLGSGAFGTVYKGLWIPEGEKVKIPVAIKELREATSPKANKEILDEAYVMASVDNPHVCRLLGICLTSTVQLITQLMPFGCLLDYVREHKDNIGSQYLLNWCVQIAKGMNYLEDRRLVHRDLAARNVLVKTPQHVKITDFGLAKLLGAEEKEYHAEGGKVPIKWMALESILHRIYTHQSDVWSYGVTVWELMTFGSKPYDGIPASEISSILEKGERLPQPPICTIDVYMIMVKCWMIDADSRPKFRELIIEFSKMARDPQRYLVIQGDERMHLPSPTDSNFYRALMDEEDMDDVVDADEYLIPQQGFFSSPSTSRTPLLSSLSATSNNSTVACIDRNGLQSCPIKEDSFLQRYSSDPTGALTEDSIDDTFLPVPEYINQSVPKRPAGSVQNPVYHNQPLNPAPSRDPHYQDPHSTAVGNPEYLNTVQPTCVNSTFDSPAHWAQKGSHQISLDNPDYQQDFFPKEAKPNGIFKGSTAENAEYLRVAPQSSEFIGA
# [18] = biological target: Follistatin-related protein 3 (Homo sapiens) (UniProt O95633); assay: FSTL3 binders on small-molecule microarrays, primary screen, biochemical, small-molecule microarray, 635 nm fluorescence (AID 1105); details: FSTL3 binding, higher = more signal;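 further: score merges emission near 667 nm and signal to noise per printed spot across three slides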
# Sequence of Follistatin-related protein 3 (Homo sapiens) (O95633 whole entry, looked up): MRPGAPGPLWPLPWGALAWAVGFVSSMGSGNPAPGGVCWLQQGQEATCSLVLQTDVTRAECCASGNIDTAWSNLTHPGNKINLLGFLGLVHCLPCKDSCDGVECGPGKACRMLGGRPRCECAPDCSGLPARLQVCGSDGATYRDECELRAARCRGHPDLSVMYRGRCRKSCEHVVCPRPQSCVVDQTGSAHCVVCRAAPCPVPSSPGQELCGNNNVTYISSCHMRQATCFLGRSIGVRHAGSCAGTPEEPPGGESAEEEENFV
# [19] = biological target: Dickkopf-related protein 1 (Homo sapiens) (UniProt O94907); assay: DKK1 binders on small-molecule microarrays, primary screen, biochemical, small-molecule microarray, 635 nm fluorescence scan (AID 1106); details: DKK1 binding, higher = more signal;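 further: score merges emission near 667 nm with signal to noise over three replicate slides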
# Sequence of Dickkopf-related protein 1 (Homo sapiens) (O94907 whole entry, looked up): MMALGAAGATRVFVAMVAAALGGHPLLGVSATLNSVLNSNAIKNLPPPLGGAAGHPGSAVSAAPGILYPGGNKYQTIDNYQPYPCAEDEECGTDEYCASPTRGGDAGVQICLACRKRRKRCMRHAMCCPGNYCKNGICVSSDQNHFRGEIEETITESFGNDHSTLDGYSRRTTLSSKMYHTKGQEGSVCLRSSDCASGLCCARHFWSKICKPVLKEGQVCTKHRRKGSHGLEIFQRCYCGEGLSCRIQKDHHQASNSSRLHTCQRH
# [20] = tested on: Inhibin beta A chain (activin A); assay: INHBA (activin A) binders on microarrays, primary screen, biochemical, small-molecule microarray, 635 nm fluorescence scan (AID 1107); details: small-molecule microarray binding, higher = more signal;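 further: mouse activin A protein probed at 4.33 µg/mL on printed slides; score merges bound-protein fluorescence near 667 nm with spot signal-to-noise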
Compound,composite z-score [1],z-score [2],z-score [3],z-score [4],composite z-score [5],z-score [6],composite z-score [7],composite z-score [8],composite z-score [9],composite z-score [10],composite z-score [11],composite z-score [12],composite z-score [13],z-score [14],composite z-score [15],composite z-score [16],composite z-score [17],composite z-score [18],composite z-score [19],composite z-score [20]
CO[C@@H]1COC(=O)[C@H](Cc2ccccc2)NC(=O)CC=C[C@@H](C)[C@H](OC)COC(=O)[C@@H](C)NC(=O)CC=C[C@H]1C,1.53 and 1.15,-0.706 (inactive) and -0.356 (inactive),-1.71 (inactive) and -1.2 (inactive),-0.916 (inactive) and -0.753 (inactive),0.469 and -0.0887,-0.0559 (inactive) and 0.361 (inactive),-0.217 and -0.393,1.45 and 1.06,1.07 and 0.862,-0.0616 and -0.0438,1.58 and 0.899,-0.447 and -0.987,-1.06 and -1.37,-1.14 (inactive) and -1.29 (inactive),0.497 and 0.956,1.07 and 0.496,0.882 and 0.64,1.29 and 0.876,0.696 and 1.67,1.42 and 0.336
C=C[C@@H](OC)[C@H](O)c1ccc(O)c(F)c1,-0.846 and -1.51,0.144 (inactive) and -3.13 (inactive),-1.44 (inactive) and -3.23 (inactive),0.126 (inactive) and -0.692 (inactive),-0.329 and -0.941,0.401 (inactive) and 1.45 (inactive),-0.257 and -0.124,-2.13 and -1.13,-1.37 and -0.192,-0.435 and -0.299,0.767 and -0.815,-0.324 and -0.472,0.576 and 0.268,-0.668 (inactive) and -2.09 (inactive),-1.19 and -1.46,-1.5 and -1.29,-1.59 and -0.277,-2.7 and -1.75,-1.37 and -0.856,-2.04 and -0.759
CCN1C(=O)[C@H]2[C@H]3[C@H](O)[C@H](O)CC(=NOC[C@@H](O)COCc4ccco4)[C@@H]3CC[C@H]2C1=O,1.4 and 0.727,0.686 (inactive) and 0.102 (inactive),0.315 (inactive) and 0.174 (inactive),1.29 (inactive) and 0.945 (inactive),-1.03 and 0.493,0.0584 (inactive) and -1.13 (inactive),-0.266 and -0.44,0.445 and -0.121,-0.365 and -0.32,0.0747 and -0.0413,0.449 and 1.11,0.439 and -0.572,-1.3 and -1.1,0.259 (inactive) and 0.403 (inactive),-0.397 and 0.588,0.823 and -0.198,1.28 and 0.0979,1.21 and -0.333,1.56 and 0.836,0.666 and -0.0006
CCCC[C@@H]1CN2[C@@H](CC[C@@H](C)[C@@H]2c2ccc(Br)cc2)C(=O)O1,1.38 and 0.811,0.301 (inactive) and 0.0912 (inactive),-17.2 (active) and -6.6 (inactive),-0.278 (inactive) and 0.42 (inactive),1.93 and 1.44,0.133 (inactive) and 0.153 (inactive),-0.0446 and -0.239,0.0666 and -0.156,0.287 and 0.683,-0.141 and 0.0021,0.469 and 0.883,-0.13 and -0.277,-0.455 and -0.254,0.33 (inactive) and 0.758 (inactive),0.979 and 0.906,0.521 and 0.0677,0.183 and -0.121,0.516 and 0.351,0.272 and 0.136,0.488 and -0.0019
CC(C)C(=O)N[C@@H]1CCCN1C(=O)C=Cc1ccccc1,0.731,-0.91 (inactive),-0.0986 (inactive),-0.307 (inactive),0.783,1.03 (inactive),-0.14,0.783,0.786,0.0289,0.98,-0.311,-0.469,0.655 (inactive),0.419,0.883,0.432,0.709,0.47,-0.172
CC(CO)N1C(=O)[C@@H]2C3C(=O)OCCC=C[C@H]3OC23C=CCN(CCN2CCOCC2)C(=O)[C@@H]13 (stereo not given in full),-0.353 and 1.34,0.517 (inactive) and -1.32 (inactive),-0.0581 (inactive) and -1.22 (inactive),0.565 (inactive) and -0.233 (inactive),-0.634 and 3.22,-0.381 (inactive) and -0.16 (inactive),-0.186 and 0.166,-0.0409 and 0.0947,0.331 and 0.465,-0.207 and -0.0046,0.53 and 0.55,-0.278 and 0.0598,-0.389 and 0.466,0.388 (inactive) and -0.153 (inactive),-0.131 and -0.0694,-0.496 and 0.65,-0.51 and -0.235,-0.0214 and -0.166,0.0325 and -0.442,0.621 and 1.59
